Results taken from the OligoGym collection.

Target: DMXL1
Experiment: pooled miR-30 sensor sort-seq; sequence = guide strand
Conditions: shRNA
Note: reference of the scale not given here.

Row | Sequence | sensor-assay potency score (higher = more potent)
1 | TTTTTCTGAACTTCCATCTGGA | 0.702
2 | TTACACATTCTACTTTAGGCAA | -0.183
3 | AAATAGTACATAATTGTCCCAT | 0.365
4 | TACATTTCTAAATAGTATCTAC | -0.076
5 | TTCTTGAACATCATGACTGGAA | -0.0948
6 | ATTACTTACACATTCTACTTTA | -0.377
7 | TTCTATATCATCATCTACCCAA | -0.207
8 | TTTCATTAAATGAACTTGGGAA | 0.382
9 | TTCGCTAATATATACAACTAAG | -0.796
10 | TTTCTGAACTTCCATCTGGAGA | -0.95
11 | TTCATTTTCATTTAGACTCAGA | -0.406
12 | TTTCTATTAATGGTAGATCTGG | -0.715
13 | TTGAACTCGTTCTTTACTGGAA | -0.246
14 | TTGTTTCTGAAAACACTGCTAT | 0.009
15 | TTTGTTTCTGAAAACACTGCTA | 0.164

Target: DNAJA2
Experiment: as above
Conditions: shRNA

Row | Sequence | sensor-assay potency score (higher = more potent)
16 | TTTCATGCCTTTGTCTACGTGG | -0.148
17 | TTGATAGTACTTCATATGCAAA | -1.43
18 | TACCTCATGTTCTTTCTCCTGT | 0.929
19 | TTCTTCAGCTCGTTCTCGCTGG | -0.323
20 | TTCAAGAATCTTGACTTCTTTA | -0.418
21 | TAGTTCAGAAAGCTTGTCTGGG | 0.299
22 | TATTCCTTGGCTAACTTTCTGT | -0.171
23 | TATTTCACCACAATCTGACGTC | 0.583
24 | AATTATGTTAGGAACTTCCGGT | -0.0625
25 | TCGAGTGCTATCAAATTCCTGA | 0.237
26 | TAGAGCTTCAACAAGTCCTATT | -0.658
27 | TTTCTTTAAATTTGTCTCCTGC | 0.759

Target: DNAJB11
Experiment: as above
Conditions: shRNA

Row | Sequence | sensor-assay potency score (higher = more potent)
28 | TTGTGTACAAATCATCTCCTCT | -0.302
29 | TTCTTCACCATAAGTATCGTAC | -0.183
30 | TTCACCATAAGTATCGTACTGT | 0.409
31 | TTTGTTTCTAACTACTTCCACA | -0.721
32 | TTTGTGTACAAATCATCTCCTC | -0.115
33 | TTCGGAACCGTAAATCTCCAGG | -0.565
34 | TCTATTTCTACTTCCAGCGTTC | -0.287
35 | TATTTCTGTCTTGCTGACGAGG | -1.05
36 | TCTTATAGAAATCTCGTCCGGC | 0.334
37 | TATACCTTCTGCACTGACCCTT | 0.681
38 | TCTTCCATAGCTTCGCTCCTGG | -0.0366
39 | TTCGTCGCAGACCACCTCCTGG | -1.23
